Only some compounds are listed: those with a hit (about 7.5% of all), similar ones and a draw of the others.
FMDV inh: blocks foot and mouth disease virus; 1.2% of 410,000 active; AID 1159524; FMDV antiviral cell-based qHTS; Potency, µM (titrated, usually from 57.9 µM), for inactives: at the highest dose activity change, negative = inhibition, usual class: inhibitors; calls by dose curve; tested in HEK293T cells; also: read-out not given here; potency is read from the fitted curve at half-maximal effect; nearly all actives have a fitted effect of over 45% in size
VACV mCherry inh: vaccinia inhibition (mCherry reporter); Potency, µM (doses to about 36.5 µM), without a hit: at the top dose activity change, negative = inhibition, most hits filed as inhibitors; Vaccinia virus mCherry reporter infection, fluorescence; 0.63% of 310,000 active; calls by dose curve; tested in A549 cells; also: potency is read from the fitted curve at half-maximal effect; nearly all actives have a fitted effect of over 35% in size
FBPA Giardia inh: Giardia lamblia aldolase inhibition; A8B2U2; purified Giardia FBPA; Potency, µM (series often up to 59.6 µM), for the others: top-dose activity, negative = inhibition, hits mostly inhibitors; 0.71% of 290,000 active; AID 2451; also: potency is read from the fitted curve at half-maximal effect; nearly all actives have a fitted effect of over 55% in size
Target sequence (A8B2U2 whole entry, looked up): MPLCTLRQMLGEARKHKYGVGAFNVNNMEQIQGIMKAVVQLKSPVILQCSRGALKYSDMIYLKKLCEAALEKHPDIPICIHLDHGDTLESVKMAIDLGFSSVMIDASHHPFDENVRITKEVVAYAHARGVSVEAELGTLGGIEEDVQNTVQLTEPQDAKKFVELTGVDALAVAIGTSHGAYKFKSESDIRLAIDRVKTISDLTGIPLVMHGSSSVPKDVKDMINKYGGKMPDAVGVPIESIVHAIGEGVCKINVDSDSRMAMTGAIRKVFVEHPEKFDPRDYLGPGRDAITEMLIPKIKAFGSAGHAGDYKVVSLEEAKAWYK
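Giardia FBPA (40 nM reagent) was preincubated 10 min at RT with compound (up to 57.5 uM final), then substrate plus GAPDH/TPI/NAD/arsenate coupling system with diaphorase/resazurin was added; resorufin fluorescence (525/598 nm) was read after 20 min.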
HCMV antiviral: inhibitors of human cytomegalovirus; HFF cells, HCMV-luciferase reporter, 72 h; active compounds read low; activity change, negative = inhibition, % at 57.5 µM; 4.5% of 410,000 active; AID 1259415; in the data active = activity change below about -60%; inconclusive = no clear call, values can overlap the other calls; inactive = above about -39%
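Human foreskin fibroblasts infected with luciferase-reporter HCMV at MOI 1 PFU/cell, compounds at two doses. Luciferase measured 72 h post infection; normalized to buffer-only basal and Salinomycin (10uM) controls.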
Vaccinia Venus: vaccinia inhibition (Venus reporter). Vaccinia virus Venus reporter expression, fluorescence. Potency, µM (series often up to 36.5 µM), inactives show at the highest dose activity change, negative = inhibition, usual class: inhibitors. 0.46% of 330,000 active; calls by dose curve; tested in A549 cells; also: potency is read from the fitted curve at half-maximal effect; nearly all actives have a fitted effect of over 30% in size
HCV inh: HCV inhibition; Huh7.5.1 HCVcc-Cre infection, luciferase reporter, 44 h; Potency, µM (doses to about 41.8 µM), without a hit: top-dose activity change, negative = inhibition, actives largely listed as inhibitors; 3.4% of 340,000 active; AID 651820; also: potency is read from the fitted curve at half-maximal effect
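Cells (1,000/well) were plated 4 h before compound, then infected with HCVcc-Cre virus (~0.5 moi). After 44 h further culture, infection was read as luciferase luminescence following a 15 min substrate incubation at room temperature.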
* = called active by the depositor; i = inactive; ? = inconclusive; / = not tested or not shown; + = active, no number; ! = repeats disagree; [ ] = remark or other dose. Unless noted, calls follow the shape of the dose curve; as a rule, active = well fitted curve in the direction sought with a large enough effect; inconclusive = small, poorly fitted or top-dose-only effect, or another doubt; inactive = no such curve, though single readings can be large; an effect the other way counts as inactive or inconclusive. % is scaled to controls: 0 for no effect and ±100 for the full control effect.

SMILES	FMDV inh	VACV mCherry inh	FBPA Giardia inh	HCMV antiviral	Vaccinia Venus	HCV inh
Cc1ccc(NC(=O)CN2C(=O)COc3ccc(S(=O)(=O)N4CCCC4)cc32)cc1C	-14%	i	/	44	-12%	-12%
CCN(CC)CCCC(C)NC(=O)c1c(NC(=O)c2ccccc2)sc2c1CCCC2 (stereo not given)	10%	/	-25%	-27	/	10µM*
CCN1/C(=C(\O)c2ccccc2)C(=O)c2ccccc2S1(=O)=O	0%	-25%	-3%	-88*	?	6%
COc1ccc(C(=O)Nc2ccc3oc(Cc4ccc(Cl)cc4)nc3c2)cc1OC	?	?	-5%	-23	?	11µM*
CC(C)(C)c1ccc(C(=O)NCCCN2CCN(CCCNC(=O)c3ccc(C(C)(C)C)cc3)CC2)cc1	-18%	?	-8%	?	11µM*	?
CC1CCN(S(=O)(=O)c2cc(C(=O)N3CCN(c4ncccn4)CC3)ccc2Br)CC1	20µM*	-14%	0%	-64*	-25%	?
O=C(Nc1cccc2ccccc12)N1CCN(c2ccc(F)cc2)CC1	-13%	/	-8%	-29	18%	1%
COc1ccc(-c2cn(CCc3c[nH]c4ccccc34)nn2)cc1	3%	?	-1%	?	?	?
CCc1ccc(C(=O)c2cn(CC(=O)Nc3ccc(F)c(F)c3)c3cc(OC)c(OC)cc3c2=O)cc1	?	?	/	-67*	-29%	/
CC1CCC(NC(=O)C2(C)Cc3ccccc3C(=O)N2Cc2ccccc2Cl)CC1 (stereo not given)	-15%	-8%	/	47	-7%	/
CCN(CC)C[C@@H](O)CN1CCCCc2nc(C)c(C)cc21	/	/	-16%[12.9 µM]	/	/	/
Cc1cccc(N2C(=O)c3cccc4c(N)ccc(c34)C2=O)c1	-1%	-15%	-1%	?	157%	10µM*
Cc1cccc(N(C)C(=O)CCNS(=O)(=O)c2ccc3c(c2)CCN3C(=O)C2CC2)c1	-9%	-13%	/	-8	-1%	/
CC(=O)N=C1C=CC(=CN(O)C(C)(C)Cc2ccccc2)C=C1	8%	-2%	/	-6	-3%	?
COc1cccc(-c2nc3ccc([N+](=O)[O-])cc3o2)c1	82%	i	6%	-79*	-7%	27%
COc1ccc(NC(=S)NC(C)c2ccncc2)cc1OC (stereo not given)	19%	i	-6%	?	-18%	2%
Cc1cccc(N(C)C(=O)C2CCN(S(=O)(=O)c3cccc4nonc34)CC2)c1	-4%	3%	/	-17	-1%	/
CCNC(=S)N/N=C/c1sc(N2CCCCC2)nc1-c1cccs1	12%	-17%	-2%	?	4%	-4%
COc1cc(NCc2ccc3nc(N)nc(N)c3c2C)cc(OC)c1OC	?	/	5.6µM*	/	/	/
CCn1c(=O)c2cc(C(=O)NCCCN(C)Cc3ccccc3)sc2c2ccccc21	-28%	-18%	/	-70*	-13%	/
COc1cc(/C=C/c2cc[n+](C)cc2)ccc1OCC(=O)Nc1ccc(Cl)c(Cl)c1	-16%	i	/	-91*	-14%	-1%
COc1cccc(OC)c1C(=O)Nc1ccc2c(c1)N(S(=O)(=O)c1cccs1)CCC2	13%	/	-27%	-36	/	-21%
COc1ccc(C(C)NC(=O)CCc2ccccc2)cc1 (stereo not given)	13%	-10%	7%	-9	-1%	23%
COc1ccccc1CNC(=O)/C(C#N)=C/c1ccc(OC)c(OC)c1OC	?	/	-7%	?	/	?
CCc1ccc(Nc2n[n+](-c3ccccc3)c(-c3ccc(C(=O)O)cc3)s2)cc1	6%	-6%	?	11	4%	3%
SMILES	FMDV inh	VACV mCherry inh	FBPA Giardia inh	HCMV antiviral	Vaccinia Venus	HCV inh
O=C(CCn1c2c(c3ccccc31)CCCC2)NNC(=O)c1ccc([N+](=O)[O-])cc1	-21%	-12%	-2%	-10	-11%	?
Cc1nnc(N2CCC(C(=O)NCc3ccc(N(C)C)cc3)CC2)c2nn(-c3ccccc3)c(C)c12	-7%	13µM*	/	?	13µM*	/
CN1CCN(C(=O)c2ccc(Cl)c(S(=O)(=O)N3CCCCCC3)c2)CC1	-17%	-3%	3%	-9	-15%	-4%
CCc1nc2oc3ccccc3c(=O)c2cc1C(=O)OC	70%	-9%	0%	/	-5%	?
CC(=O)NC1CCCc2c1cnn2-c1ccc(C(C)(C)C)cc1 (stereo not given)	-20%	-28%	6%	-28	-11%	10µM*
COC(=O)[C@@]1(Cc2ccc(OC)cc2)[C@H]2c3cc(C(=O)N4CCCC4)n(Cc4ccc(S(C)(=O)=O)cc4)c3C[C@H]2CN1C(=O)c1ccccc1	-16%	i	-8%	-66*	-6%	/
O=C(O)c1cc2nccc(-c3ccco3)n2n1	-21%	/	-8%	-5	/	7%
Cc1nnc(N2CCN(C(=O)NC(C)C)CC2)c2nn(-c3ccccc3)c(C)c12	0%	-9%	/	-14	3%	/
CC1(C)Cc2c(c(N3CCOCC3)nc3sc4c(NCc5ccccc5)nnnc4c23)CS1	5%	/	-10%	?	/	-21%
CC1(C(=O)N2CCC(CC3CC(c4cccc(Br)c4)=NO3)(C(=O)NCC3CCCCC3)CC2)CC1 (stereo not given)	?	-4%	4%	?	?	-15%
COc1ccc(-n2ncc(S(=O)(=O)c3ccccc3)c2-c2ccc(Cl)cc2)cc1	?	/	-4%	?	/	10µM*
CC(=O)c1cn(CC(=O)NCCc2c[nH]c3ccccc23)c2ccccc12	?	/	-5%	-38	/	10µM*
CCCOC(=O)c1cccc(NC(=O)COc2ccc([N+](=O)[O-])cc2)c1	25µM*	-10%	-6%	-5	?	?
c1ccc(N2CCN(c3ncnc4[nH]ncc34)CC2)cc1	?	0%[7.34 µM]	/	?	3%[7.34 µM]	/
COc1ccc(OC)c(CC(=O)Nc2cc(S(=O)(=O)N3CCCCC3)ccc2C)c1	-5%	/	/	-29	/	?
CCc1nnc(N/N=C/c2cc(Br)c(O)cc2O)n1N	1%	?	?	-14	?	-9%
COc1cc(-c2nnc(COC(=O)c3ccc([N+](=O)[O-])o3)o2)cc(OC)c1OC	3%	?	/	10	-15%	/
O=C(COc1ccccc1F)Nc1ccc(OCc2cc(=O)n3ccccc3n2)cc1	16%	i	/	-61*	-5%	/
O=C(c1cccs1)N1C[C@H](O)[C@@H](n2cc(-c3ccc(F)cc3)nn2)C[C@@H]1c1ccccc1	-18%	i	/	-7	-16%	/
O=C(CN1c2ccccc2Sc2ccccc21)NNC(=O)Nc1cccc(Cl)c1	17%	?	1%	-73*	?	-20%
O=C(CSc1nncc2ccccc12)N1CCCCC1	-6%	-5%	-1%	-64*	-13%	-6%
O=C(Nc1nc2ccccc2s1)c1ccc([N+](=O)[O-])o1	18%	/	0%	?	/	?
CCCCNc1c2c3c(cccc3n(C)c1=O)C(=O)c1ccccc1-2	32µM*	-8%	2%	/	43%	?
CCCCc1c(-c2ccccc2OC)ncn1CCc1ccc(OC)cc1	22µM*	-23%	/	-64*	-14%	/

Assay outcomes: PubChem BioAssay, National Center for Advancing Translational Sciences (NCATS)
